{"source": "PubChem BioAssay AID1159580", "about": "(chemical genetic matrix, 2015)", "assay": "chemical genetic growth profiling, strain panel (AID 1159580);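 further: tested at 20 µM; growth read once vehicle control cultures reached saturation at 30 °C; 1 = growth at the plate median or of vehicle wells; lower values mean less growth of the strain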", "conditions": "growth OD", "note": "The campaign covered roughly 5,500 compounds. About 2,000 (36%) were called active. Not shown: some 18% with an inconclusive outcome. Some of the results follow. Values without a mark were called inactive. No stated cut-off is given here; in the data, active means normalized growth mostly below about 0.91 (no sharp cut-off); inconclusive means no clear call, values can overlap the other calls; inactive means mostly above about 0.92."}
{"compound": "COc1ccc2c(c1)OCC(Cc1ccc(OC)c(O)c1)C2=O", "note": "(stereo not drawn)", "values": [{"measurement": "normalized growth", "setting": "S. cerevisiae deletion strains, locus YJR043C, strain POL32, hits give low values", "result": 0.998}, {"measurement": "normalized growth", "setting": "S. cerevisiae deletion strains, locus YJR066W, strain TOR1, hits give low values", "result": 0.904}, {"measurement": "normalized growth", "setting": "S. cerevisiae deletion strains, locus YKL009W, strain mrt4, hits give low values", "result": 0.94}, {"measurement": "normalized growth", "setting": "S. cerevisiae deletion strains, locus YKL068W, hits give low values", "result": 0.97}, {"measurement": "normalized growth", "setting": "S. cerevisiae deletion strains, locus YKL085W, strain MDH1 (second series), hits give low values", "result": 0.969}, {"measurement": "normalized growth", "setting": "S. cerevisiae deletion strains, locus YKL085W, strain MDH1, hits give low values", "result": 0.969}, {"measurement": "normalized growth", "setting": "S. cerevisiae deletion strains, locus YKL160W, strain elf1, hits give low values", "result": 0.925}, {"measurement": "normalized growth", "setting": "S. cerevisiae deletion strains, locus YKL190W, strain CNB1, hits give low values", "result": 0.984}, {"measurement": "normalized growth", "setting": "S. cerevisiae deletion strains, locus YKR001C, strain vps1, hits give low values", "result": 0.964}, {"measurement": "normalized growth", "setting": "S. cerevisiae deletion strains, locus YKR026C, strain gcn3, hits give low values", "result": 0.966}, {"measurement": "normalized growth", "setting": "S. cerevisiae deletion strains, locus YKR091W, strain srl3, hits give low values", "result": 0.962}, {"measurement": "normalized growth", "setting": "S. cerevisiae deletion strains, locus YLL001W, strain dnm1, hits give low values", "result": 0.931}, {"measurement": "normalized growth", "setting": "S. cerevisiae deletion strains, locus YLL026W, hits give low values", "result": 0.957}, {"measurement": "normalized growth", "setting": "S. cerevisiae deletion strains, locus YLL041C, strain sdh2, hits give low values", "result": 0.955}, {"measurement": "normalized growth", "setting": "S. cerevisiae deletion strains, locus YLR027C, strain aat2, hits give low values", "result": 0.933}, {"measurement": "normalized growth", "setting": "S. cerevisiae deletion strains, locus YLR039C, strain RIC1, hits give low values", "result": 1.02}, {"measurement": "normalized growth", "setting": "S. cerevisiae deletion strains, locus YLR058C, strain SHM2, hits give low values", "result": 0.958}, {"measurement": "normalized growth", "setting": "S. cerevisiae deletion strains, locus YLR102C, strain apc9, hits give low values", "result": 0.955}, {"measurement": "normalized growth", "setting": "S. cerevisiae deletion strains, locus YLR113W, strain HOG1, hits give low values", "result": 0.917}, {"measurement": "normalized growth", "setting": "S. cerevisiae deletion strains, locus YLR221C, strain rsa3, hits give low values", "result": 0.923}, {"measurement": "normalized growth", "setting": "S. cerevisiae deletion strains, locus YLR258W, strain gsy2, hits give low values", "result": "0.91 (active)"}, {"measurement": "normalized growth", "setting": "S. cerevisiae deletion strains, locus YLR262C, strain YPT6 (second series), hits give low values", "result": 0.985}, {"measurement": "normalized growth", "setting": "S. cerevisiae deletion strains, locus YLR262C, strain YPT6, hits give low values", "result": 0.986}, {"measurement": "normalized growth", "setting": "S. cerevisiae deletion strains, locus YLR268W, strain sec22, hits give low values", "result": 0.976}, {"measurement": "normalized growth", "setting": "S. cerevisiae deletion strains, locus YLR320W, strain mms22, hits give low values", "result": "0.835 (active)"}, {"measurement": "normalized growth", "setting": "S. cerevisiae deletion strains, locus YLR330W, strain CHS5, hits give low values", "result": 0.952}, {"measurement": "normalized growth", "setting": "S. cerevisiae deletion strains, locus YLR342W, strain FKS1 (second series), hits give low values", "result": 0.955}, {"measurement": "normalized growth", "setting": "S. cerevisiae deletion strains, locus YLR342W, strain FKS1, hits give low values", "result": 0.922}, {"measurement": "normalized growth", "setting": "S. cerevisiae deletion strains, locus YLR357W, strain rsc2, hits give low values", "result": 0.998}, {"measurement": "normalized growth", "setting": "S. cerevisiae deletion strains, locus YLR370C, strain arc18, hits give low values", "result": 0.97}, {"measurement": "normalized growth", "setting": "S. cerevisiae deletion strains, locus YLR371W, strain rom2, hits give low values", "result": 0.975}, {"measurement": "normalized growth", "setting": "S. cerevisiae deletion strains, locus YLR384C, strain iki3, hits give low values", "result": 0.948}, {"measurement": "normalized growth", "setting": "S. cerevisiae deletion strains, locus YLR418C, strain cdc73, hits give low values", "result": "0.81 (active)"}, {"measurement": "normalized growth", "setting": "S. cerevisiae deletion strains, locus YML016C, strain PPZ1, hits give low values", "result": 0.967}, {"measurement": "normalized growth", "setting": "S. cerevisiae deletion strains, locus YML032C, strain rad52, hits give low values", "result": 0.949}, {"measurement": "normalized growth", "setting": "S. cerevisiae deletion strains, locus YML120C, strain ndi1, hits give low values", "result": 0.938}, {"measurement": "normalized growth", "setting": "S. cerevisiae deletion strains, locus YML124C, strain tub3, hits give low values", "result": 0.954}, {"measurement": "normalized growth", "setting": "S. cerevisiae deletion strains, locus YMR058W, strain fet3, hits give low values", "result": 0.948}, {"measurement": "normalized growth", "setting": "S. cerevisiae deletion strains, locus YMR078C, strain ctf18, hits give low values", "result": 0.95}, {"measurement": "normalized growth", "setting": "S. cerevisiae deletion strains, locus YMR125W, strain sto1, hits give low values", "result": 1.01}, {"measurement": "normalized growth", "setting": "S. cerevisiae deletion strains, locus YMR129W, hits give low values", "result": 0.948}, {"measurement": "normalized growth", "setting": "S. cerevisiae deletion strains, locus YMR205C, strain PFK2, hits give low values", "result": "0.833 (active)"}, {"measurement": "normalized growth", "setting": "S. cerevisiae deletion strains, locus YMR223W, strain ubp8, hits give low values", "result": 0.933}, {"measurement": "normalized growth", "setting": "S. cerevisiae deletion strains, locus YMR231W, strain pep5, hits give low values", "result": 0.967}, {"measurement": "normalized growth", "setting": "S. cerevisiae deletion strains, locus YMR307W, strain GAS1, hits give low values", "result": 0.97}, {"measurement": "normalized growth", "setting": "S. cerevisiae deletion strains, locus YNL067W, strain RPL9B, hits give low values", "result": 0.944}, {"measurement": "normalized growth", "setting": "S. cerevisiae deletion strains, locus YNL071W, strain lat1, hits give low values", "result": "0.681 (active)"}, {"measurement": "normalized growth", "setting": "S. cerevisiae deletion strains, locus YNL183C, strain NPR1, hits give low values", "result": 0.933}, {"measurement": "normalized growth", "setting": "S. cerevisiae deletion strains, locus YNL209W, strain ssb2, hits give low values", "result": 0.978}, {"measurement": "normalized growth", "setting": "S. cerevisiae deletion strains, locus YNL233W, strain BNI4, hits give low values", "result": 0.905}, {"measurement": "normalized growth", "setting": "S. cerevisiae deletion strains, locus YNL248C, strain rpa49, hits give low values", "result": 0.919}, {"measurement": "normalized growth", "setting": "S. cerevisiae deletion strains, locus YNL250W, strain rad50, hits give low values", "result": 0.94}, {"measurement": "normalized growth", "setting": "S. cerevisiae deletion strains, locus YNL271C, strain bni1, hits give low values", "result": 0.952}, {"measurement": "normalized growth", "setting": "S. cerevisiae deletion strains, locus YNL298W, strain CLA4, hits give low values", "result": 0.959}, {"measurement": "normalized growth", "setting": "S. cerevisiae deletion strains, locus YNL307C, strain MCK1, hits give low values", "result": "0.824 (active)"}, {"measurement": "normalized growth", "setting": "S. cerevisiae deletion strains, locus YNL322C, strain KRE1 (second series), hits give low values", "result": 0.949}, {"measurement": "normalized growth", "setting": "S. cerevisiae deletion strains, locus YNR049C, strain mso1, hits give low values", "result": 0.967}, {"measurement": "normalized growth", "setting": "S. cerevisiae deletion strains, locus YNR052C, strain pop2, hits give low values", "result": 0.937}, {"measurement": "normalized growth", "setting": "S. cerevisiae deletion strains, locus YOL012C, strain htz1", "result": 1.16}, {"measurement": "normalized growth", "setting": "S. cerevisiae deletion strains, locus YOL147C, strain pex11, hits give low values", "result": 0.964}, {"measurement": "normalized growth", "setting": "S. cerevisiae deletion strains, locus YOR001W, strain rrp6, hits give low values", "result": 0.898}, {"measurement": "normalized growth", "setting": "S. cerevisiae deletion strains, locus YOR061W, strain CKA2, hits give low values", "result": 0.963}, {"measurement": "normalized growth", "setting": "S. cerevisiae deletion strains, locus YOR069W, strain VPS5, hits give low values", "result": 0.96}, {"measurement": "normalized growth", "setting": "S. cerevisiae deletion strains, locus YOR070C, strain gyp1, hits give low values", "result": 0.968}, {"measurement": "normalized growth", "setting": "S. cerevisiae deletion strains, locus YOR080W, strain dia2, hits give low values", "result": 0.979}, {"measurement": "normalized growth", "setting": "S. cerevisiae deletion strains, locus YOR083W, strain WHI5, hits give low values", "result": 0.911}, {"measurement": "normalized growth", "setting": "S. cerevisiae deletion strains, locus YOR106W, strain vam3, hits give low values", "result": 0.886}, {"measurement": "normalized growth", "setting": "S. cerevisiae deletion strains, locus YOR136W, strain idh2, hits give low values", "result": 0.962}, {"measurement": "normalized growth", "setting": "S. cerevisiae deletion strains, locus YOR144C, strain elg1, hits give low values", "result": 0.95}, {"measurement": "normalized growth", "setting": "S. cerevisiae deletion strains, locus YOR184W, strain ser1, hits give low values", "result": 0.906}, {"measurement": "normalized growth", "setting": "S. cerevisiae deletion strains, locus YOR231W, strain MKK1, hits give low values", "result": 0.998}, {"measurement": "normalized growth", "setting": "S. cerevisiae deletion strains, locus YOR265W, strain rbl2, hits give low values", "result": 0.962}, {"measurement": "normalized growth", "setting": "S. cerevisiae deletion strains, locus YOR270C, strain vph1, hits give low values", "result": 0.823}, {"measurement": "normalized growth", "setting": "S. cerevisiae deletion strains, locus YOR290C, strain snf2, hits give low values", "result": 0.897}, {"measurement": "normalized growth", "setting": "S. cerevisiae deletion strains, locus YOR316C, strain cot1, hits give low values", "result": 0.959}, {"measurement": "normalized growth", "setting": "S. cerevisiae deletion strains, locus YPL051W, strain arl3, hits give low values", "result": 0.939}, {"measurement": "normalized growth", "setting": "S. cerevisiae deletion strains, locus YPL055C, strain LGE1, hits give low values", "result": 0.96}, {"measurement": "normalized growth", "setting": "S. cerevisiae deletion strains, locus YPL078C, strain atp4, hits give low values", "result": 0.914}, {"measurement": "normalized growth", "setting": "S. cerevisiae deletion strains, locus YPL106C, strain sse1, hits give low values", "result": 0.972}, {"measurement": "normalized growth", "setting": "S. cerevisiae deletion strains, locus YPL240C, strain hsp82, hits give low values", "result": 0.946}, {"measurement": "normalized growth", "setting": "S. cerevisiae deletion strains, locus YPL241C, strain CIN2, hits give low values", "result": 0.973}, {"measurement": "normalized growth", "setting": "S. cerevisiae deletion strains, locus YPL256C, strain CLN2, hits give low values", "result": 1.01}, {"measurement": "normalized growth", "setting": "S. cerevisiae deletion strains, locus YPR119W, strain clb2, hits give low values", "result": 0.95}, {"measurement": "normalized growth", "setting": "S. cerevisiae deletion strains, locus YPR141C, strain kar3, hits give low values", "result": 0.971}, {"measurement": "normalized growth", "setting": "S. cerevisiae deletion strains, locus YPR163C, strain tif3, hits give low values", "result": "0.842 (active)"}, {"measurement": "normalized growth", "setting": "S. cerevisiae deletion strains, locus YPR167C, strain met16, hits give low values", "result": "0.89 (active)"}, {"measurement": "normalized growth", "setting": "S. cerevisiae deletion strains, strain wtn01, hits give low values", "result": 0.95}, {"measurement": "normalized growth", "setting": "S. cerevisiae strains, strain wild type, hits give low values", "result": 0.973}]}
